From PubChem BioAssay (NCATS) come the findings set out here.

Structures are written as SMILES. Values without a mark were called inactive. Inconclusive results are not listed. The source made the active and inactive calls. Unless noted, calls follow the shape of the dose curve; as a rule, active = well fitted curve in either direction with a large enough effect (not every such curve was filed as active); inconclusive = small, poorly fitted or top-dose-only effect, or another doubt; inactive = flat fitted curve, though single readings scatter. Where only a bound is given, the exact number is not on record here.

Assay [1] can be described thus: AP1 Signaling Pathway (AID 357). Also: % is scaled to controls: 0 for no effect and ±100 for the full control effect. Conditions: ME-180 AP-1-bla reporter, EGF-induced, beta-lactamase ratio, 5 h; at 17.2 µM (top of the series) unless noted. The gist of the method: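 Cells are seeded overnight, exposed to compound titrations and an EC50 level of EGF for 5 hours at 37 °C, then loaded with CCF4 dye for 2.5 hours. Beta-lactamase activity under the AP-1 element is read as a blue/green ratio.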

Assay [2] is described as follows: NFAT Signaling Pathway (AID 444).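 Also: carbachol stimulus at about its EC50 of 1 µM final; % is scaled to controls: 0 for no effect and ±100 for the full control effect.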 To be noted: Jurkat NFAT-bla M1, carbachol, beta-lactamase ratio, 5 h; at 17.2 µM (top of the series) unless noted. The method, boiled down:
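Read-out: CCF4 FRET ratio (460 nm/530 nm) after 1 h RT dye loading, used for %activity and AC50 from titration series. Cells: Jurkat NFAT-β-lactamase/M1 line, treated with compound plus 1 uM carbachol for 5 h, 37 °C.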

Assay [3] can be described thus: Stat Signaling Pathway (AID 446).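 Also: ME-180 cervical cancer cells given 40 pM IL-6 alongside compound; SIE-controlled beta-lactamase reporter measured as 460/530 nm FRET emission ratio; % is scaled to controls: 0 for no effect and ±100 for the full control effect.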 The gist of the method: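 ME-180 SIE-bla cells; overnight plating; cpd + IL-6 40 pM, 5 h, 37 C; LiveBLAzer 2.5 h RT; 460/530 nm emission ratio. Normalized to 300 pM IL-6 and 125 nM JAK inhibitor controls.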
The target in assay [4] is Glucocorticoid receptor (Homo sapiens) (UniProt P04150). The assay is described as follows: GR-GFP Redistribution (AID 450;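 active = compounds whose dose series gives a full or clear partial fitted curve of increased nuclear translocation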; also: potency is read from the fitted curve at half-maximal effect). To be noted: U2OS GR-GFP nuclear translocation, laser cytometry, 2 h.
Assay [5] concerns the target Cytochrome P450 1A2 (Homo sapiens) (UniProt P05177). The assay is described as follows: p450-cyp1a2 (AID 410; calls by dose curve;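 also: -100% = full effect of reference inhibitor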). The method, boiled down: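 Inhibition was calculated relative to 57 uM furafylline (full inhibition). The reaction used human CYP1A2 at 20nM with Luciferin-ME at its Km, 100uM, driven by an NADPH-regenerating system for 60 min at room temperature.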
In assay [6] the target is Glucocorticoid receptor (Homo sapiens) (UniProt P04150). The assay is described as follows: GR-EFC Redistribution (AID 451; calls by dose curve; also: potency is read from the fitted curve at half-maximal effect). Conditions: CHO-K1 GR-EFC translocation, beta-gal luminescence, 2 h. The method, boiled down:
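Translocation of GR-ED fusion to nuclear EA restores b-gal, read by luminescence after 1 h room-temperature detection. Engineered CHO-K1 biosensor cells, 1,000/well, exposed 2 h at 37 C to titrations up to 46 uM final.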

For assay [7], the target named is Mitogen-activated protein kinase 10 (Mus musculus) (UniProt Q61831). The assay is described as follows: JNK3 AlphaScreen Assay (AID 530).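 Also: kinase came from lysate of stimulated human HepG2 cells; signal reports phosphorylation of biotinylated GST-cJun 1-79 at Ser73 with 10 µM ATP; % is scaled to controls: 0 for no effect and ±100 for the full control effect.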 The method, boiled down:
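Room-temperature AlphaScreen kinase assay; pre-activated HepG2 lysate as JNK3 source, biotin-GST-cJun(1-79) substrate, 10 uM ATP, compound 15 min preincubation.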
A general note: In Alpha technology, singlet oxygen from a donor bead excites a nearby acceptor bead.

The target in assay [8] is 3',5'-cyclic-AMP phosphodiesterase 4B (Homo sapiens) (UniProt Q07343). The assay is described as follows: qHTS Assay for Inhibitors of PDE-IV (AID 607; active = well fitted activation curve with a large enough effect in the main read-out, with a control signal flat, not every such curve was filed as active; also: % of control where 0% means no effect). The gist of the method:
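ACTOne HEK293 cells carry a modified cAMP-gated CNG channel and express endogenous PDE4; plated 1000 cells/well, compounds up to 22.9 uM final. Membrane-potential dye fluorescence (ex 535/em 590) was read; parental cells received 10 uM forskolin + 100 uM RO 20-1724.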
(In general: qHTS replaces the single test concentration by a dilution series.)

Assay [9] has as its target Guanine nucleotide-binding protein G(i) subunit alpha-1 (Homo sapiens) (UniProt P63096). The assay is described as follows: qHTS Assay for Inhibitors of RGS12 GoLoco Motif Activity (Green Fluorophore) (AID 879; active = well fitted curve in the direction sought with a large enough effect; an effect the other way counts as inactive or inconclusive;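 also: 0% = labeled peptide with Gαi1 and full inhibition = labeled peptide alone without protein; negative values mean loss of peptide binding seen as reduced polarization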). The method, boiled down:
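Fluorescence polarization assay: 50 nM Gαi1 with 10 nM FITC-labeled RGS12 GoLoco peptide in 10 mM Tris pH 7.5, 150 mM NaCl, 0.1 mM GDP, 0.05% NP40, 10 min at room temperature with compound.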

Assay [10] is described as follows: qHTS Assay for Identification of Small Molecule Agonists for Thrombopoietin (TPO) Signaling Pathway (AID 917; active = well fitted curve in the direction sought with a large enough effect; an effect the other way counts as inactive or inconclusive; also: % is scaled to controls: 0 for no effect and ±100 for the full control effect). The method, boiled down:
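Reporter: GpIIb promoter–luciferase in murine Ba/F3 expressing human TPO receptor. Pre-starved of IL-3 overnight; compounds with 26 pM TPO, 24 hrs, 37 C/5% CO2; luminescence read.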

The target in assay [11] is Muscarinic acetylcholine receptor M1 (Rattus norvegicus) (UniProt P08482). The experiment in a line: qHTS Assay for Antagonists of Acetylcholine Muscarinic M1 Receptor: Measurement of IP-One Response (AID 944; active = well fitted curve in the direction sought with a large enough effect; an effect the other way counts as inactive or inconclusive; also: potency is read from the fitted curve at half-maximal effect; nearly all actives have a fitted effect of over 75% in size). The gist of the method: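 Steps: plate transfected CHO-M1 cells overnight; add test compound, 10 min; add carbachol (200 nM, EC80) in stimulation buffer with LiCl; incubate 30 min; add labelled IP1 tracer and anti-IP1 antibody in lysis buffer; read HTRF after 10 min.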

Assay [12] concerns the target Pyruvate kinase (Leishmania mexicana) (UniProt Q27686). The assay is described as follows: qHTS Validation Assay for Inhibitors of Leishmania Mexicana Pyruvate Kinase (AID 945; active = well fitted curve in the direction sought with a large enough effect; an effect the other way counts as inactive or inconclusive;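 also: 0% = DMSO only neutral control wells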). The method, boiled down:
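Compounds are tested as eight-point concentration series. Reactions contain 0.2 nM LmPYK E451W, 0.5 mM PEP, 0.1 mM ADP, 7 mM MgCl2 and 50 mM KCl at pH 7.2, run 1 h at room temperature, then read by PKLight luminescence.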

The target in assay [13] is Pyruvate kinase PKM (Homo sapiens) (UniProt P14618). The experiment in a line: qHTS Assay for Activators of Human Muscle Pyruvate Kinase (AID 954; active = well fitted curve in the direction sought with a large enough effect, not every such curve was filed as active;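 also: 0% = uninhibited enzyme and -100% = no enzyme or full thiadiazolimine inhibition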). The gist of the method:
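Luminescence from a luciferase ATP-detection/stop reagent reported PKM2 activity. Reactions contained 0.1 nM purified human enzyme, 0.5 mM PEP, 0.1 mM ADP and 7 mM MgCl2 at pH 7.2, run 1 h at RT.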

The target of assay [14] is Alpha-galactosidase (Coffea arabica) (UniProt Q42656). The assay is described as follows: Counterscreen for Glucocerebrosidase Inhibitors: qHTS Assay for Coffee Bean alpha-Galactosidase at pH 4.5 (AID 957; active = well fitted curve in the direction sought with a large enough effect; an effect the other way counts as inactive or inconclusive;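 also: plate controls were enzyme alone for no effect and no enzyme for full effect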). The method, boiled down:
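AC50 values derive from Hill-equation modeling of concentration-response data, normalized to no-enzyme and full-activity controls. The pH 4.5 citrate assay used 2 nM coffee bean enzyme and 80 uM fluorogenic substrate for 20 min.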

Assay [15] deals with alpha-glucosidase (Oryza sativa, rice) (UniProt Q653V4). The experiment in a line: Counterscreen for Glucocerebrosidase Inhibitors: qHTS Assay for Rice alpha-Glucosidase at pH 5.0 (AID 997; active = well fitted curve in the direction sought with a large enough effect; an effect the other way counts as inactive or inconclusive;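 also: 0% = full activity with enzyme and -100% = basal without enzyme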). The gist of the method:
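Rice alpha-glucosidase (4 nM final) with 400 uM 4-methylumbelliferyl-alpha-D-glucopyranoside in citrate buffer pH 5.0, 20 min at room temperature, stopped at pH 10; fluorescence 365/440 nm, compounds 0.7 nM–77 uM, AC50 from Hill fits.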

For assay [16], the target named is Cytochrome P450 2C9 (Homo sapiens) (UniProt P11712). The assay is described as follows: qHTS Assay for Inhibitors and Substrates of Cytochrome P450 2C9 (AID 883; active = well fitted curve in the direction sought with a large enough effect; an effect the other way counts as inactive or inconclusive; also: % is scaled to controls: 0 for no effect and ±100 for the full control effect; nearly all actives have a fitted effect of over 60% in size). The gist of the method:
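Luminescent read-out of deoxyluciferin hydroxylation, normalized to 57uM sulphaphenazole (AC100). Reaction: 10nM enzyme, 100uM Luciferin-H (equal to KM), 25mM KPO4, 10 min compound preincubation, then 60 min with NADPH regeneration, both at 37C.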

In assay [17] the target is Cytochrome P450 3A4 (Homo sapiens) (UniProt P08684). The assay is described as follows: qHTS Assay for Activators of Cytochrome P450 3A4 (AID 885; active = well fitted curve in the direction sought with a large enough effect; an effect the other way counts as inactive or inconclusive; also: nearly all actives have a fitted effect of over 65% in size). The gist of the method: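 20nM CYP3A4 + 25uM Luciferin-PPXE (=KM), 200mM KPO4; cpd 10 min RT; NADPH regen, 60 min RT; stop w/ detection buffer, 20 min; luminescence. Normalized to 57 uM ketoconazole.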
Assay [18] concerns the target Cytochrome P450 2D6 (Homo sapiens) (UniProt P10635). The assay is described as follows: qHTS Assay for Inhibitors and Substrates of Cytochrome P450 2D6 (AID 891; active = well fitted curve in the direction sought with a large enough effect; an effect the other way counts as inactive or inconclusive; also: potency is read from the fitted curve at half-maximal effect; nearly all actives have a fitted effect of over 60% in size). The gist of the method:
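Human CYP2D6 (5 nM) with 30 uM Luciferin-ME EGE (at Km) in 100 mM KPO4, compound preincubated 10 min, then NADPH regeneration system for 60 min at room temperature. Luciferin read by luminescence; normalized to 1.43 uM quinidine.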

Assay [19] in a line: qHTS Assay for Identification of Small Molecule Antagonists for NFkB Signaling Pathway (AID 895; active = well fitted inhibition curve with a large enough effect in the signal ratio, with a control signal flat, not every such curve was filed as active; the % refers to the signal ratio; also: % is scaled to controls: 0 for no effect and ±100 for the full control effect). The gist of the method: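 Beta-lactamase reporter read-out (460 and 530 nm emission ratio, 405 nm excitation, 2 hrs substrate loading RT) after 5 hr stimulation with 10 pM TNF alpha in compound-treated NFkB-bla ME-180 cells in low-serum medium.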
The target of assay [20] is Muscarinic acetylcholine receptor M1 (Rattus norvegicus) (UniProt P08482). The experiment in a line: qHTS Assay for Antagonists of Acetylcholine Muscarinic M1 Receptor: Kinetic Measurement of Intracellular Calcium Response (AID 943; active = well fitted curve in the direction sought with a large enough effect; an effect the other way counts as inactive or inconclusive;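 also: Fluo-4 calcium signal as peak divided by basal fluorescence over 4 min; nearly all actives have a fitted effect of over 75% in size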). The method, boiled down: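 Intracellular calcium flux, recorded with Fluo-4 in a kinetic plate reader, served as signal; the response to carbachol at EC80 (100 nM final) was taken as maximal over minimal fluorescence after a 10 min compound pre-incubation in rat M1-CHO cells.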

Assay [21] has as its target Alpha-galactosidase (Coffea arabica) (UniProt Q42656). The assay is described as follows: Counterscreen for Glucocerebrosidase Inhibitors: qHTS Assay for Coffee Bean alpha-Galactosidase at pH 5.9 (AID 998; active = well fitted curve in the direction sought with a large enough effect; an effect the other way counts as inactive or inconclusive;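 also: plate controls were uninhibited enzyme for no effect and no-enzyme basal signal for full effect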). The gist of the method: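 Compounds were titrated from 0.7 nM to 77 uM against green coffee bean alpha-galactosidase (2 nM) using 80 uM fluorogenic 4-methylumbelliferyl substrate. After 20 min at room temperature, reactions were stopped at pH 10 and read by fluorescence.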
Background: A counterscreen serves to expose hits that act by an unwanted route or on another target.

Chain of Glucocorticoid receptor (Homo sapiens) (P04150 whole entry, looked up, the tested form may be a part): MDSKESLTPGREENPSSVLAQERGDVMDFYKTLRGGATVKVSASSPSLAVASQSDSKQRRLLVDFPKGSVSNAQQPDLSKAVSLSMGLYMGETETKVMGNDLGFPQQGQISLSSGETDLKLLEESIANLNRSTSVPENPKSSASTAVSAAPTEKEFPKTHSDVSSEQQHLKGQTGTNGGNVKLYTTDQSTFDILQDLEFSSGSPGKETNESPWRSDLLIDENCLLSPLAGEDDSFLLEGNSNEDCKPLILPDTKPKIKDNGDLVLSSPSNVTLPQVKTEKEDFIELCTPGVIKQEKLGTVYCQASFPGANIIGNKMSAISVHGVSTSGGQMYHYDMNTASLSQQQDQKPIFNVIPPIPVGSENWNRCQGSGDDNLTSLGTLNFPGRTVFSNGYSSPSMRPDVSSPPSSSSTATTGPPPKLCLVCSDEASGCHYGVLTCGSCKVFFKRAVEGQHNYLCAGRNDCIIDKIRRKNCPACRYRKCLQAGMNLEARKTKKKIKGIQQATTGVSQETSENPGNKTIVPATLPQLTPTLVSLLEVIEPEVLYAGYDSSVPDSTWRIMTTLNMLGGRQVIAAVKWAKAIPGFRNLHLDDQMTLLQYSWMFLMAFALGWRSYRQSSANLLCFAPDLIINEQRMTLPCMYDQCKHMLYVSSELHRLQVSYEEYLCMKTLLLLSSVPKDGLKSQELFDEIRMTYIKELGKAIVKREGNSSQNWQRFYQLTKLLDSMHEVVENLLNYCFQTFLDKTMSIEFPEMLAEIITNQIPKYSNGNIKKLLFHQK
Chain of Muscarinic acetylcholine receptor M1 (Rattus norvegicus) (P08482 whole entry, looked up): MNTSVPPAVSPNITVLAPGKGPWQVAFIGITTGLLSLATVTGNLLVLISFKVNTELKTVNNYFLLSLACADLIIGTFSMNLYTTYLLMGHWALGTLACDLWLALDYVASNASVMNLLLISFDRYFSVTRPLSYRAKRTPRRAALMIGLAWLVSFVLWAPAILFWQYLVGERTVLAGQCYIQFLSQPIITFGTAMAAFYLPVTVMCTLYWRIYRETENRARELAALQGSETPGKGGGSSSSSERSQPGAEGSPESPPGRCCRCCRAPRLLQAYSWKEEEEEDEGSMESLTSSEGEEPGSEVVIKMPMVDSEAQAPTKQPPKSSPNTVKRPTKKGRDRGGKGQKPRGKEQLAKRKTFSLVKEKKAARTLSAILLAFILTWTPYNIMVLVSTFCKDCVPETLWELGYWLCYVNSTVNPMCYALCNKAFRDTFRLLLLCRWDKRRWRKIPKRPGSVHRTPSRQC
Chain of Pyruvate kinase PKM (Homo sapiens) (P14618 whole entry, looked up): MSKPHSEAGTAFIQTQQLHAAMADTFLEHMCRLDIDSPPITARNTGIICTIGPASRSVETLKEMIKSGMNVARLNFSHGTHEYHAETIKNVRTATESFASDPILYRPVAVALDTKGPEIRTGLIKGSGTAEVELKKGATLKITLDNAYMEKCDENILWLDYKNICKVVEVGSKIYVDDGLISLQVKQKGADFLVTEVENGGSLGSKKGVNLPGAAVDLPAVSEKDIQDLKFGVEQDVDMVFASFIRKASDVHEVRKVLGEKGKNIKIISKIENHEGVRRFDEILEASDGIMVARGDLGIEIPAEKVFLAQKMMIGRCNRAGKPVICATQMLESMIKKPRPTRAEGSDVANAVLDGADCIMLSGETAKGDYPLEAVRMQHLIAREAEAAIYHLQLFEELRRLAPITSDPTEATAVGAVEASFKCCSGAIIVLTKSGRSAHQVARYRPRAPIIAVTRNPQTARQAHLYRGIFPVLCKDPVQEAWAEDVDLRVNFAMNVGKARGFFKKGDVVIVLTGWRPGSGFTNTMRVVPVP
Chain of Pyruvate kinase (Leishmania mexicana) (Q27686 2-499 E452W): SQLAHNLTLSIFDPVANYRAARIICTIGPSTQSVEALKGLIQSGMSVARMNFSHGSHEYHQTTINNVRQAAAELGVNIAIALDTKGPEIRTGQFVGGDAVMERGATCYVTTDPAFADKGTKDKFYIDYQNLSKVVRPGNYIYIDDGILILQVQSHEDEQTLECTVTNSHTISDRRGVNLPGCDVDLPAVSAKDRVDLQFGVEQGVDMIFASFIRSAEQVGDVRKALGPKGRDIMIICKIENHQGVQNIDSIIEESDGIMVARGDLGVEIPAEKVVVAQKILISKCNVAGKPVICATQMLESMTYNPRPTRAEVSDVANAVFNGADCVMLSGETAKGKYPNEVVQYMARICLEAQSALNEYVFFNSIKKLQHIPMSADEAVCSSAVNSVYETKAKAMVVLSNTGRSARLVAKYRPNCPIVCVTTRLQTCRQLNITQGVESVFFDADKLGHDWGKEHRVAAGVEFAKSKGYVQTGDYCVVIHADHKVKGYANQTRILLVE
Chain of Cytochrome P450 1A2 (Homo sapiens) (P05177 whole entry, looked up): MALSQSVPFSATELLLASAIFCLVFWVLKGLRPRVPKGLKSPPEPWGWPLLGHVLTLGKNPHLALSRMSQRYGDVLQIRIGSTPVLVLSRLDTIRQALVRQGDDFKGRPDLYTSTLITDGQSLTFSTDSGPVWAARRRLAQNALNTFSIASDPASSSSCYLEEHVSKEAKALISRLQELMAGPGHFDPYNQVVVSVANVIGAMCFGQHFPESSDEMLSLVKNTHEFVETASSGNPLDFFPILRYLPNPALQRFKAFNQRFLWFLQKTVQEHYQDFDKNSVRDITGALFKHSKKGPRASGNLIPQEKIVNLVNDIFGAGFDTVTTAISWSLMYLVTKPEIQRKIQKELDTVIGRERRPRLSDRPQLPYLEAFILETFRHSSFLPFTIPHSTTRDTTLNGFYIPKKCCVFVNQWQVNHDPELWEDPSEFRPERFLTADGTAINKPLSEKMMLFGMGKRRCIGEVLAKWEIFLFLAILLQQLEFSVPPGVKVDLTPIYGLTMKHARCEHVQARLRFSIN
Chain of Alpha-galactosidase (Coffea arabica) (Q42656 whole entry, looked up): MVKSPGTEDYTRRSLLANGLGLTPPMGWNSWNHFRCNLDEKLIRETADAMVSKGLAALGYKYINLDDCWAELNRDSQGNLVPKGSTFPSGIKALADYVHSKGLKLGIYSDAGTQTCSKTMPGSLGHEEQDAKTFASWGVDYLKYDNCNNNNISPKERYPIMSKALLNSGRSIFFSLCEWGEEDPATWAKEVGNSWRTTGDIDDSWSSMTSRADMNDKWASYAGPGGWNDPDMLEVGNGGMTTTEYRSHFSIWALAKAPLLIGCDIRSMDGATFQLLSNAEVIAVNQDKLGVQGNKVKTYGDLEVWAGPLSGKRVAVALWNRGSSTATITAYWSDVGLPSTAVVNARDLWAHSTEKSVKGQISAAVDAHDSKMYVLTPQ
Chain of Cytochrome P450 3A4 (Homo sapiens) (P08684 whole entry, looked up): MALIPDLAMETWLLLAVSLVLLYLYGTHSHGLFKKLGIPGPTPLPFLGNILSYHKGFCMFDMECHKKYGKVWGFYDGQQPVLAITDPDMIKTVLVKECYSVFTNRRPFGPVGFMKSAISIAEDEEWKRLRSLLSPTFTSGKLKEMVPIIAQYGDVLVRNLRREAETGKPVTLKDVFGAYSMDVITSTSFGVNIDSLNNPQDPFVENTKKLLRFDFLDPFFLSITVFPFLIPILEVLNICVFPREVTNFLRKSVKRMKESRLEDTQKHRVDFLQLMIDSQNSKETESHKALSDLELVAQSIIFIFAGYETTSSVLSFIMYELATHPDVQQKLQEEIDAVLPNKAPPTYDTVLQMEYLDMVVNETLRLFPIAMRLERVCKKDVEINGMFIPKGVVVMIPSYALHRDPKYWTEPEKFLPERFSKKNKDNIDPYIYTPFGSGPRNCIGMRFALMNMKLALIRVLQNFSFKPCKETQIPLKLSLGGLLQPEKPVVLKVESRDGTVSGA
Chain of 3',5'-cyclic-AMP phosphodiesterase 4B (Homo sapiens) (Q07343 whole entry, looked up): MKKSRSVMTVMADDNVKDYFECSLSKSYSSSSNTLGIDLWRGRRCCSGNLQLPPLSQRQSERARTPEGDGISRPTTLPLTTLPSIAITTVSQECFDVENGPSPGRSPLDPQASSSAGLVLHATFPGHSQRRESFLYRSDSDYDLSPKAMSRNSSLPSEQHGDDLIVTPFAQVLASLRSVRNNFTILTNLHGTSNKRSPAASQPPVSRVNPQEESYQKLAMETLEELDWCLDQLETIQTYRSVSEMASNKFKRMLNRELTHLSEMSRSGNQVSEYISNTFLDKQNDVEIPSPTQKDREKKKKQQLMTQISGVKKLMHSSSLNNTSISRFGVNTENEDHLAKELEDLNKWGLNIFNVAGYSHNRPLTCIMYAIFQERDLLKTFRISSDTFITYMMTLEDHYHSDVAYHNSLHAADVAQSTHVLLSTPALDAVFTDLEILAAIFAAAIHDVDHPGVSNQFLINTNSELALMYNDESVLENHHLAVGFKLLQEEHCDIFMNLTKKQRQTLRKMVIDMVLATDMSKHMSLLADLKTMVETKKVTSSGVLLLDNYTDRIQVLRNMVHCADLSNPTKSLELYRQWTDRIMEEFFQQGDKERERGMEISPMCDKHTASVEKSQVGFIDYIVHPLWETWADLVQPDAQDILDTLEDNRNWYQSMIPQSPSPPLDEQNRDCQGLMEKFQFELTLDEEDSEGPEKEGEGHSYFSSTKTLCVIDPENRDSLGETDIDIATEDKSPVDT
Chain of Cytochrome P450 2D6 (Homo sapiens) (P10635 whole entry, looked up): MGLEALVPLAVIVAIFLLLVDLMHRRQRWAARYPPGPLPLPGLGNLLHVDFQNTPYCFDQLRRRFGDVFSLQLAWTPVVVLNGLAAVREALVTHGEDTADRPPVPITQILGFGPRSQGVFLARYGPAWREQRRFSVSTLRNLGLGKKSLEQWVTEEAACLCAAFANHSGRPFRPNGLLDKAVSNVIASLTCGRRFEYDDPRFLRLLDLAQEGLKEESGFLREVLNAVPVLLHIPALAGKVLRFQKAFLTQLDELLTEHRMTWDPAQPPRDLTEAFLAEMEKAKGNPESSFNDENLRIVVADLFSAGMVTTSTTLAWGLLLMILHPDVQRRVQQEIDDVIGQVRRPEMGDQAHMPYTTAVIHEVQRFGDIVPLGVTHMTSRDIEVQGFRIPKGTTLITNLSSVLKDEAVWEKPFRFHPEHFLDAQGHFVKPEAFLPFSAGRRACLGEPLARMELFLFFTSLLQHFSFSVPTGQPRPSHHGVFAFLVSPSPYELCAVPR

On to `COc1ccccc1-n1c(O)c(C=NCCCn2ccnc2)c(=O)[nH]c1=O`, for which the activity change, negative = inhibition in [1] is 6.21%; in [2], 10.5%. The compound was classed as inactive in assay [3]. For the same compound, the Potency in assay [4] was over 20.6 µM.

As for `CC(=O)C1(c2ccccc2)CCNCC1`, the values for the activity change, negative = inhibition in assay [1] and in assay [2] were 6.36% and -17.3%, respectively. The call in assay [3] was inactive. In addition, the Potency in assay [4] is over 20.6 µM.

With `O=C1c2ccccc2C(=O)N1Cc1nc2ccccc2c(=O)n1-c1cccnc1`, the activity change, negative = inhibition was 24% in assay [1] and -3.03% in assay [2]. For the same compound, the outcome in assay [3] was inactive.

Take `CN(C)CCOC(=O)c1cn(Cc2ccccc2)c2ccccc12`: the activity change, negative = inhibition was 16% in assay [1] and -13.6% in assay [2]. Also, the compound was classed as inactive in assay [3].

On to `CC(=O)CC(C)(C)n1c[n+](C)nn1`, for which the figures for the activity change, negative = inhibition in assay [1] and in [2] were -8.26% and -3.99%, respectively. For the same compound, the compound was classed as inactive in assay [3].

`O=c1[nH]c(=O)n(-c2cccc3ccccc23)c(O)c1C=NCCCn1ccnc1`: the activity change, negative = inhibition in [1] was 14.5%; in assay [2], -7.5%. Further, the call in assay [3] was inactive. In [4], the Potency is over 20.6 µM.

Consider `CCCCCCn1c(O)c(C=NCCN2CCCCC2)c(=O)[nH]c1=O`, for which the values for the activity change, negative = inhibition in [1] and in assay [2] were 10.2% and 4.87%, respectively. In assay [3], the result was inactive.

Regarding `COc1ccc2c(c1)c(C(=O)O)c(C)n2CC(C)C`, the activity change, negative = inhibition in assay [1] was 12.3%; in assay [2], 1.61%. Also, in assay [3], the result was inactive. For the same compound, in assay [4], the Potency was over 20.6 µM.

Turning to `CCOC(=O)C1=C(C)OC(N)=C(C(=O)OCC)[C@@]12C(=O)N(CC(N)=O)c1ccccc12`, the results for the activity change, negative = inhibition in assay [1] and in assay [2] were 1.68% and 2.5%, respectively. The outcome in assay [3] was inactive.

As for `C=CCn1c(O)c(C=Nc2ccc(N(CC)CC)cc2)c(=O)[nH]c1=O`, in assay [1], the activity change, negative = inhibition was -13.2%.

With `O=c1[nH]c(=O)n(Cc2ccccc2)c(O)c1C=NCCN1CCOCC1`, the activity change, negative = inhibition in assay [1] was 1.24%; in [2], -7.84%. Also, the outcome in assay [3] was inactive. Moreover, in [4], the Potency was over 20.6 µM.

For `CCCN1CCC[C@H](c2cccc(C#N)c2)C1`, in [1], the activity change, negative = inhibition was 7.99% [at 38 µM]. Besides, the Potency entry in assay [5], in [9] and in [12] was “inactive” throughout. The result in assay [3], in [7], in assay [8], in [10], in assay [13] and in assay [14] was inactive. Also, the outcome in [15] was inactive. Moreover, the figures for the Potency in assay [4], in [6] and in assay [11] were over 46 µM, over 46 µM and 11.2 µM (active), respectively.

Turning to `CCN(CC)C(=O)N[C@H]1C[C@H]2c3cccc4[nH]cc(c34)C[C@@H]2N(C)C1`, the figures for the activity change, negative = inhibition in [1] and in [2] were 9.81% [at 38 µM] and 3.16% [at 38 µM], respectively. Also, the Potency entry in assay [5], in assay [16], in assay [17], in assay [19], in [20] and in assay [12] was “inactive” throughout. The outcome in [3], in [7], in assay [10], in assay [13], in assay [15] and in [21] was inactive. In [18], the Potency was 0.0398 µM (active).
